# HSF-1 act: increases HSF-1 driven luciferase reporter signal | NIH3T3-HGL HSF-1 luciferase reporter, MG132, 8 h; 100% = twice DMSO control signal | activation, % at 9 µM | actives 1.7% (n = 300,000);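 active means mean replicate activation of at least 50% with a set share of replicates each reaching 50%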
# Vif inh: blocks HIV Vif function. HEK293T cells, Vif self-association by quenched fluorescence, imaging, 24 h. inhibition, % at 7.49 µM. actives 0.35% (n = 340,000); in the data active means inhibition above about 50%, passing the limit was not always enough
# esBAF inh: inhibitors of esBAF chromatin remodeling in mouse ES cells; AID 602393; reporter increase, % at 12.5 µM; Bmi1-luciferase knock-in reporter, 24 h; 100% = twice the neutral-well signal; actives 2% (n = 350,000); in the data active means activation above about 40%;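 further: a rise in the Bmi1 reporter signal indicates esBAF inhibition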
# HSF1 inhib: HSF1 inhibition. NIH3T3-HGL HSE-luciferase, MG132-induced, luminescence 8 h; stronger effect = lower value. activity change, negative = inhibition, % at 7.5 µM (by protocol). actives 0.77% (n = 300,000). AID 2098;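 active means more than half of replicate wells show activity change below -50%, luminescence cut by over half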;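 further: luciferase reports HSF-1 transcriptional activity via heat shock element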
# A number is an active result; . = inactive; / = no result given. In the library only some 3.4% were active in any assay of this set; here they are far more common.
SMILES,HSF-1 act,Vif inh,esBAF inh,HSF1 inhib
CCc1nnc(NC(=O)C2Cc3ccccc3CN2S(=O)(=O)CC)s1 (centres undefined),.,.,.,.
CCN(Cc1ccncc1)C(=O)c1ccco1,.,.,/,.
O=C(NC(=S)NC1CCN(Cc2ccccc2)CC1)c1ccc(F)cc1,.,.,.,.
Cc1cccc2c(C(=O)N3CCN(c4ccccc4)CC3)cc(-c3ccncc3)nc12,.,.,.,-70
N#CC1=C(N)Oc2n[nH]c(-c3ccncc3)c2C1c1ccsc1 (centres undefined),.,.,.,.
Brc1ccccc1-c1nc2c3ccccc3ncn2n1,/,.,49,/
COc1ccc(CN2C[C@H](O)COC[C@H]3O[C@H](CC(=O)NCCN4CCCC4)CC[C@@H]32)cc1,/,/,.,/
CC(C)NC(=O)c1ccc(-c2ccccc2C(F)(F)F)o1,.,.,47,.
C[C@H](CO)N1C[C@H](C)[C@H](CN(C)Cc2ccccc2)Oc2ncc(/C=C/c3ccccc3)cc2C1=O,/,/,.,/
COc1ccc(-c2nc(SC)n(C(=O)c3ccco3)n2)cc1,.,.,/,.
CN1C(=O)C(CC(=O)Nc2ccc(Cl)cc2)N(Cc2ccco2)C1=S (centres undefined),53.4,.,/,.
COC(=O)N/N=C\c1ccccc1OC/C=C/c1ccccc1,.,.,49,.
CC(C)OC(=O)CSc1nnc(-c2ccc(Cl)cc2Cl)o1,75,.,.,.
Cc1cc(C)cc(NC(=O)c2nnn(Cc3cc(C)ccc3C)c2N)c1,.,.,.,.
O=C(Nc1nc2c(F)cc(F)cc2s1)C1CC1,.,.,49,.
O=C(Nc1ccccc1)[C@@H]1CC=C[C@@H]2CCN(C3CCCCC3)C(=O)[C@@H]21,.,.,.,.
C[C@@H]1CN([C@H](C)CO)S(=O)(=O)c2ccc(C3=CCCCC3)cc2O[C@H]1CN(C)C(=O)c1ccncc1,/,/,.,/
C[C@H](CO)N1C[C@H](C)[C@@H](CN(C)C)Oc2cc(-c3cccc(C(=O)N(C)C)c3)ccc2S1(=O)=O,/,/,.,/
Cc1ccc(-c2nc(CN(C)C(C3CC3)C3CC3)c(C)o2)cc1,.,.,.,.
CC(=O)N=C(N)Sc1nc2ccccc2[nH]1,.,.,69,.
Cc1noc(C)c1COC(=O)c1ccccc1Oc1ccccc1,56.7,.,.,.
Cc1c(C(=O)Nc2nnc(C3CC3)s2)oc2ccccc12,/,.,52.8,/
C[C@H]1CN([C@@H](C)CO)C(=O)c2cc(NC(=O)c3ccncc3)ccc2O[C@H]1CN(C)C(=O)Nc1ccccc1,/,/,.,/
O=C(CSc1nnc2ccccn12)N1CCc2ccccc21,.,.,53,.
CC(Sc1nc2ccccc2[nH]1)C(=O)O (centres undefined),.,.,.,.
SMILES,HSF-1 act,Vif inh,esBAF inh,HSF1 inhib
Cc1cccc(C(=O)Nc2sc(C)c(-c3ccccc3)c2C#N)c1,.,/,48.5,.
O=C(c1ccccc1-c1nc(-c2ccccc2)no1)N1CCCC1,.,.,56.9,.
CC(C)(Oc1ccc(Cl)cc1)C(=O)Nc1ccc2oc(-c3ccncc3)nc2c1,110.1,.,.,.
CC(C)(C)C(=O)O/N=C(\N)c1ccc(-c2csnn2)cc1,.,.,84,.
Cc1ccc(N2Cc3ccccc3C2=S)cc1,.,.,73,.
O=C(C[C@@H]1CC[C@@H]2[C@H](COC[C@@H](O)CN2C(=O)c2cccnc2)O1)Nc1ccc(-c2ccccc2)cc1,/,/,.,/
CCOC(=O)c1ccc(NC(=O)N2CCc3ccccc32)cc1,.,.,68.4,.
Cc1nn(-c2ccccc2)c(Cl)c1C1C(C#N)=C(N)Oc2c1c(C)nn2-c1ccccc1 (centres undefined),.,.,.,.
C[C@@H]1CN([C@@H](C)CO)C(=O)c2cc(NC(=O)Nc3cccc4ccccc34)ccc2O[C@@H]1CN(C)S(=O)(=O)c1cn(C)cn1,/,/,.,/
Cc1ccc(NC(=O)c2oc3ccccc3c2NC(=O)C2CCCO2)cc1C (centres undefined),.,.,/,.
O=[N+]([O-])c1cccc(N=Cc2sc3ccccc3c2O)c1,.,/,/,.
CC(=O)N[C@H]1CC[C@H](CC(=O)NCC2CCCCC2)O[C@@H]1CO,/,/,.,/
COCCn1c(=O)[nH]c2cc(C(=O)N3CCN(c4cccc(Cl)c4)CC3)ccc2c1=O,53,.,.,.
COc1ccc2[nH]c(C(=O)Nc3cccc(C)n3)cc2c1,61,.,.,.
CC(C#Cc1ccc2c(c1)COc1c3ccccc3nn1-2)OC(C)(C)C (centres undefined),.,/,103.6,.
COc1ccccc1-c1cnc2c(Nc3cccc(OC(F)(F)C(F)F)c3)nccn12,/,.,.,/
C[C@@H](NC(=O)C[C@H]1C[C@H]2c3cc(NC(=O)c4cccnc4)ccc3O[C@H]2[C@H](CO)O1)c1ccccc1,/,/,.,/

# Screening data deposited in PubChem BioAssay by Broad Institute.
